An excerpt weighted towards active compounds, which were near 6% of everything screened.
Tau fluor counter – Counterscreen qHTS for Inhibitors of Tau Fibril Formation, Fluorescence Polarization; 0.93% of 280,000 active; Potency, µM (doses to about 57.7 µM), for inactives: top-dose activity change, negative = decrease; AID 1463, 2008; tau K18 P301L Alexa594 fluorescence, heparin fibrillization; further: nearly all actives have a fitted effect of over 55% in size
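Human K18 P301L tau (15 uM unlabeled plus 0.24 uM Alexa 594-labeled, final) in 100 mM sodium acetate pH 7 was mixed with compound and 20 uM heparin and incubated 6 hr at 37 C.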
VDR inh – Inhibitors of the vitamin D receptor (VDR): qHTS | Vitamin D3 receptor (Homo sapiens), P11473 | VDR-SRC2-3 peptide fluorescence polarization, 2 h | 0.93% of 400,000 active | Potency, µM, for inactives: max response, negative = inhibition, most hits filed as inhibitors | AID 504847, 2011
Target sequence (P11473 whole entry, looked up): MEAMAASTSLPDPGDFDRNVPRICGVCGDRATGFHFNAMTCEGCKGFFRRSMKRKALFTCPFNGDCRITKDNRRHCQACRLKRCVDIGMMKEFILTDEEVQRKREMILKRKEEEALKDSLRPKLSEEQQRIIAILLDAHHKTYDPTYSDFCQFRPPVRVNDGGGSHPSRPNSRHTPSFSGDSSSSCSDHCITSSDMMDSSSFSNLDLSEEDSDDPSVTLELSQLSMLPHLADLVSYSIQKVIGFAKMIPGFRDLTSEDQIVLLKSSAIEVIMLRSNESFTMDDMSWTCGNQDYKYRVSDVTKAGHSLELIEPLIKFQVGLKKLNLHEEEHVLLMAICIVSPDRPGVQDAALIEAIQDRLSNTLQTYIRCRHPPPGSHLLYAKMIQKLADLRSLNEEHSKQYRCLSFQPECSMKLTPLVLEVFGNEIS
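Signal is fluorescence polarization, reporting how far test compounds block the interaction of VDR with the SRC2-3 coregulator peptide after a 2 h room-temperature incubation.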
Tau fibril ThT – qHTS for Inhibitors of Tau Fibril Formation, Thioflavin T Binding. Microtubule-associated protein tau (Homo sapiens), P10636. recombinant tau K18 P301L (four-repeat tau fragment), heparin-induced fibrillization, ThT fluorescence. Potency, µM (doses to about 57.4 µM), inactives show at the highest dose activity, negative = inhibition, usual class: inhibitors. 2.1% of 270,000 active; further: nearly all actives have a fitted effect of over 55% in size
Target sequence (P10636 561-689 P618L limits assumed): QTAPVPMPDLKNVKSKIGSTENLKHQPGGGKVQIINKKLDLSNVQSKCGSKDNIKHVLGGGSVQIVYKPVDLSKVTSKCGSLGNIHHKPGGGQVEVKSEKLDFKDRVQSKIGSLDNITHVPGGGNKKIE
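Recombinant human tau K18 fragment […] carrying P301L, 15 uM unlabeled plus 0.24 uM Alexa 594-labeled, was fibrillized with 20 uM heparin in 100 mM sodium acetate pH 7 for 6 hr at 37 C; 30 uM ThT fluorescence read after 1 hr.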
Tau FP inhib – qHTS for Inhibitors of Tau Fibril Formation, Fluorescence Polarization. Microtubule-associated protein tau (Homo sapiens), P10636. K18 P301L tau heparin fibrillization, Alexa594 FP, 6 h. Potency, µM (series often up to 57.7 µM), inactives show top-dose activity, negative = inhibition, actives largely listed as inhibitors. 0.39% of 280,000 active. AID 1468, 2008; further: nearly all actives have a fitted effect of over 55% in size
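Compound effects on tau fibrillization are measured by Alexa 594 fluorescence polarization (ex 555, em 632 nm). K18 P301L tau is used at 15 uM with 0.24 uM labeled tracer, and 20 uM heparin induces aggregation over 6 hr at 37 C.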
PLK1 PBD inh – qHTS for Inhibitors of PLK1-PDB (polo-like kinase 1 - polo-box domain): Primary Screen | Plk1 PBD binding of FITC phosphopeptide, fluorescence polarization | Serine/threonine-protein kinase PLK1 (Homo sapiens), P53350 | Potency, µM, without a hit: max response, negative = inhibition, usual class: inhibitors | 2.8% of 360,000 active; further: series mostly up to about 57 µM; nearly all actives have a fitted effect of over 65% in size
Sfp PPTase inh – qHTS Assay for Inhibitors of Bacillus subtilis Sfp phosphopantetheinyl transferase (PPTase) | 3.5% of 310,000 active | Biochemical Sfp PPTase activity, qHTS | AID 1490, 2009 | Potency, µM, inactives show largest response in the series, negative = inhibition, actives largely listed as inhibitors | 4'-phosphopantetheinyl transferase ffp (Bacillus subtilis), Q9F4F7;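 further: the enzyme is Sfp with the accession as filed and its product quenches rhodamine fluorescence; 0% = enzyme reaction without inhibitor and -100% = no enzyme wells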
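Reaction rates are the 30-min fluorescence difference (ex 525, em 598 nm) in wells containing 15 nM Sfp, 5 uM rhodamine-CoA and 12.5 uM BHQ-2-YbbR at pH 7.6 with 10 mM MgCl2.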
Active calls of the source: *; ? = inconclusive; . = no result given; [ ] = another dose, or the depositor's remark. The call rests on the fitted dose curve; in most records, active means well fitted curve in the direction sought with a large enough effect; inconclusive means small, poorly fitted or top-dose-only effect, or another doubt; inactive means no such curve, though single readings can be large; an effect the other way counts as inactive or inconclusive. Unless noted, on the % scale 0 is the no-effect control and ±100 the full control effect; potency means the concentration at half of the fitted maximal effect.

SMILES	Tau fluor counter	VDR inh	Tau fibril ThT	Tau FP inhib	PLK1 PBD inh	Sfp PPTase inh
O=C(O)Cc1ccc(N=Nc2c(O)c(C(=O)O)cc3ccccc23)cc1	-27%	?	13µM*	?	?	-13%
O=C(OCC(=O)N1CCc2ccccc21)c1ccncc1	.	-3%	.	.	1%	.
O=C(Nc1ccc2c(c1)CCCN2C(=O)c1cccs1)c1ccccc1	-14%	-24%	-8%	4%	21µM*	-17%
COc1cc(OC)c(-c2c3cc(O)c(=O)cc-3oc3cc(O)c(O)cc23)cc1OC	-24%	-15%	13µM*	?	-57%	16µM*
O=C(Nc1ccccc1Br)c1cc(S(=O)(=O)NC2CCCCC2)ccc1F	-23%	4%	-7%	1%	.	.
O=c1[nH]cnc2c1sc(=S)n2-c1ccccc1	-3%	?	-17%	-7%	7.5µM*	18µM*
COCCCNS(=O)(=O)c1ccc2c(c1)OCCO2	0%	-10%	1%	-6%	-9%	-9%
O=C(c1cc(C(F)(F)F)cc(C(F)(F)F)c1)N1CCC2(CCCN(c3ccncc3)C2)CC1	.	-14%	.	.	.	8%
CCOC(=O)c1c(NC(=O)OC)sc(C(=O)N(CC)CC)c1C	-5%	-5%	-14%	4%	24µM*	22µM*
O=C(Nc1ccccc1)N1CC=C(c2ccccc2)CC1	-8%	.	-24%	-1%	.	28%
Cc1cccc(NC(=O)N2CC=C(c3c[nH]c4ccccc34)CC2)c1C	25µM*[quencher]	6%	?	3%	.	.
Nc1ccc(C(=O)Nc2nc3ccccc3s2)cc1	-29%	4%	-8%	2%	-1%	18%
COc1cc(OC)cc(C(=O)Oc2ccc(/C=N/Nc3nc4ccccc4s3)cc2OC)c1	10µM*[quencher]	2%	?	1%	-6%	-19%
O=C(CS(=O)(=O)c1ccccc1)c1cc2ccccc2oc1=O	.	-11%	.	.	?	4%
COCCNc1oc(Cc2cccc3ccccc23)nc1C#N	.	10%	.	.	-8%	21%
CCn1c2ccccc2c2nnc(NN)nc21	-11%	2%	14µM*	?	-11%	-12%
CC1CCC/C(=N/Nc2nc3ccccc3s2)C1 (stereo not given)	?	-6%	?	-6%	30µM*	?
O=C(CSc1nc2ccccc2[nH]1)Nc1ccc2c(c1)OCCO2	-12%	-8%	?	-1%	-23%	13%
Cn1cc(-c2cc3n(n2)CCC(=O)N3CCCC(=O)NCc2ccccc2)c2ccccc21	-19%	5%	-13%	?	.	.
COc1cc(/C=N/NC(=S)NCCN2CCOCC2)ccc1O	-3%	-8%	-3%	6%	-4%	50µM*
CCc1nc(Nc2ccc(N3CCN(C(C)=O)CC3)cc2)c2oc3ccccc3c2n1	?	14%	13µM*	16%	1%	?
COc1ccc(C2CC(=O)N3CN(c4ccc(C)c(Cl)c4)CSC3=C2C#N)cc1 (stereo not given)	-17%	32µM*	32µM*	?	24µM*	2.8µM*
COC(=O)c1ccccc1-c1ccc(/C=N/Nc2nc(N3CCCC3)nc(N3CCCC3)n2)o1	?	-6%	?	19%	2%	-10%
O=C(NC(=S)N1CCCc2ccccc21)c1ccc([N+](=O)[O-])cc1	-30%	-11%	?	6%	?	16µM*
CN1CCc2c(sc3c2C(=O)NC(c2ccco2)N3)C1 (stereo not given)	-21%	-26%	?	?	-10%	-9%
SMILES	Tau fluor counter	VDR inh	Tau fibril ThT	Tau FP inhib	PLK1 PBD inh	Sfp PPTase inh
CN(Cc1ccccc1)C(=S)Nc1cccnc1	-3%	-15%	5%	-3%	21µM*	9%
CCOC(=O)N1CC=C2C(C#N)=C(N)C(C#N)(C#N)[C@H](c3ccc(OC(C)C)c(OCC)c3)[C@H]2C1	-18%	?	?	?	-6%	-18%
Nc1nc(C2CCOCC2)cs1	-10%	13%	-9%	-4%	0%	18%
COC(=O)CCC(=O)OC1(C)C(=O)C2=CN(Cc3ccco3)C(c3ccc(OC)cc3)=CC2=C(Br)C1=O (stereo not given)	-17%[11.6 µM]	.	?	-2%[11.6 µM]	.	-8%
O=C(N/N=C/c1ccc([N+](=O)[O-])s1)c1ccccc1	-19%	-4%	?	4%	-9%	?
O=C1CSC(=S)N1N1C(=O)c2cccc([N+](=O)[O-])c2C1=O	-25%	.	13µM*	?	.	0.71µM*
CCCCN1C(=O)C(CC(=O)NCc2cccc3ccccc23)CC(C(=O)N(C)C)=C1C (stereo not given)	.	.	.	.	-5%	.
CCN(CC)c1cc(C)c2cc(NC(=O)/C=C/c3cc(OC)c(OC)c(OC)c3)ccc2n1	?	-11%	4.5µM*	9%	.	.
COc1ccc(C(=O)NNC(=O)C(Cc2ccc(O)cc2)NC(=O)c2ccccc2NC(=O)c2ccc(OC)cc2)cc1 (stereo not given)	-29%	-6%	-3%	-3%	-4%	22µM*
COc1ccccc1-n1nnnc1SCC(=O)Nc1ccc(C)c(N)c1	.	-11%	.	.	-8%	79µM*
COc1cccc(CC(=O)n2nc(N)c3cc4ccc(OC)cc4nc32)c1	-23%	-8%	-10%	-2%	5%	?
CC(C)(SC(=S)N1CCCCCC1)C(=O)O	-10%	-6%	-5%	-20%	?	79µM*
NC1=NC(=O)C2(COC(c3cccnc3)OC2)S1 (stereo not given)	2%	?	0%	4%	34µM*	22%
CCCn1nc([N+](=O)[O-])c(C(C#N)c2nc3ccccc3s2)c(Cl)c1=O (stereo not given)	5µM*[quencher]	?	4µM*	18µM*	24µM*	17%
COc1ccc(OC)c2sc(N(CCCN(C)C)C(=O)CCS(=O)(=O)c3ccccc3)nc12	.	?	.	.	7.5µM*	.
COC(=O)c1c(N)n(-c2ccc(N3CCOCC3)cc2)c2nc3ccccc3nc12	?	.	10µM*	?	.	-12%
COc1ccc(NC(=O)c2cc(C3CCCCN3C(=O)c3cc(OC)c(C)c(OC)c3)on2)c(C)c1 (stereo not given)	.	.	.	.	2%	.

Screens (PubChem)
